# Compound activity: PubChem, National Center for Advancing Translational Sciences (NCATS)
# ELG1 genotox: qHTS screen for small molecules that induce genotoxicity in human embryonic kidney (HEK293T) cells expressing luciferase-tagged ELG1 | actives 1.3% (n = 330,000) | Potency, µM (series often up to 46 µM), for inactives: top-dose activity change, positive = activation, hits mostly activators | AID 504466, 2011 | HEK293T ELG1-luciferase reporter, luminescence, 16 h; further: % of control where 0% means no effect; nearly all actives have a fitted effect of over 60% in size
#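 Reporter readout depends on ELG1 protein level, which increases with genetic stress. After 16 hr compound exposure at 37 °C, luciferase activity was quantified using ONE-Glo.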
# ELG1 DNA repair: qHTS screen for small molecules that inhibit ELG1-dependent DNA repair in human embryonic kidney (HEK293T) cells expressing luciferase-tagged ELG1 | HEK293T ELG1-luciferase reporter, luminescence, 16 h; DNA damage induced by 5-fluorouridine | Potency, µM (doses to about 46.1 µM), without a hit: at the highest dose activity change, negative = inhibition, most hits filed as inhibitors | actives 2.3% (n = 330,000); further: on the % scale 0 is the no-effect control and ±100 the full control effect; nearly all actives have a fitted effect of over 55% in size
#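 Step one: seed 2,000 cells per well. Step two: pin-transfer compound or DMSO alongside 5-fluorouridine. Step three: incubate 16 hr, 37 °C, 5% CO2. Step four: add ONE-Glo, wait 30 min, read luminescence.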
# Rab9 prom act: qHTS Assay for Rab9 Promoter Activators; Huh7 Rab9 promoter-luciferase reporter, luminescence, 24 h; Potency, µM (titrated, usually from 9.22 µM), without a hit: at the top dose activation, negative = inhibition, usual class: activators; actives 2.8% (n = 320,000); further: % of control where 0% means no effect; nearly all actives have a fitted effect of over 60% in size
#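 Huh7 cells stably carrying a Rab9 promoter-luciferase reporter, 1500 cells per well in OP-MEM I with 10% FBS, treated with compound 24 hours at 37C. Luciferase activity read by luminescence after 10 minutes with Amplite reagent.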
# SMN2 splice enh: qHTS Assay for Enhancers of SMN2 Splice Variant Expression; actives 2.8% (n = 210,000); Potency, µM (series often up to 46.1 µM), without a hit: top-dose activity change, positive = activation, usual class: activators; HEK293 SMN2-luciferase splicing reporter, luminescence, 30-36 h; further: % of control where 0% means no effect; nearly all actives have a fitted effect of over 55% in size
#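 qHTS luciferase splicing reporter: luminescence rises when SMN2 exon 7 is included in transfected HEK293 cells. Compound exposure lasted 30-36 h at 37C, with 4.5 mM final sodium butyrate as control, followed by a ONE-Glo read.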
# NPC1 prom act: qHTS Assay for NPC1 Promoter Activators. actives 2.4% (n = 320,000). AID 485313, 2010. Huh7 NPC1 promoter luciferase reporter, 24 h. Potency, µM (top dose mostly 9.22 µM), inactives show at the highest dose activation, usual class: activators; further: % of control where 0% means no effect; nearly all actives have a fitted effect of over 60% in size
#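 Luminescence from an NPC1 promoter-driven luciferase reporter in stably transfected Huh7 cells was measured after 24 h compound treatment at 37 °C, followed by 10 min ambient incubation with luciferase detection reagent.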
# FLuc modulator: qHTS profiling assay for firefly luciferase inhibitor/activator using purifed enzyme and Km concentrations of substrates (counterscreen for miR-21 project). Luciferin 4-monooxygenase (Photinus pyralis), P08659. actives 6.9% (n = 360,000). Potency, µM (series often up to 57.5 µM), without a hit: top-dose activity change, negative = inhibition, usual class: inhibitors. purified FLuc, Km substrates, luminescence inhibition;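 further: plate controls were vehicle for no effect and reference inhibitor for full effect; nearly all actives have a fitted effect of over 55% in size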
# Target sequence (P08659 whole entry, looked up): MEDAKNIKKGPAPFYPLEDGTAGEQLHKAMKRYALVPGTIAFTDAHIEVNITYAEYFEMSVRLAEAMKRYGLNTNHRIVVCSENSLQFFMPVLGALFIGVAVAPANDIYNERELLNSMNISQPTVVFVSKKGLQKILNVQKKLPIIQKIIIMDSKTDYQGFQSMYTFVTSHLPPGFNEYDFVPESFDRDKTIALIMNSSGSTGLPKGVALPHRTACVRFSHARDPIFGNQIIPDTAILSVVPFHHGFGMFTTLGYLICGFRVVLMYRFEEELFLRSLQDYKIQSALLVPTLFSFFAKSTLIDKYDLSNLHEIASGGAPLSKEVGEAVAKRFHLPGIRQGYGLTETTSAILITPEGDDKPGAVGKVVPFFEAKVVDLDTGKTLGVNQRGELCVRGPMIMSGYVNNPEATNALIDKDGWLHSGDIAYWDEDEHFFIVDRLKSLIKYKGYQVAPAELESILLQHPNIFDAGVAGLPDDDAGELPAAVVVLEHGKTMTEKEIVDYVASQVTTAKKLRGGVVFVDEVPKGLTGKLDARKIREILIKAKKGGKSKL
#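 Biochemical qHTS of compounds, final roughly 60 µM downward over six points, against 10 nM purified firefly luciferase using Km concentrations of substrates (10 uM D-luciferin, 10 uM ATP) in Tris acetate pH 7.5 buffer; luminescence output.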
# * = called active by the depositor; ? = inconclusive; / = not tested or not shown; [ ] = dose if it differs, or a comment. A selection: hits, their analogues and other compounds. The true share with any hit is near 9.2%. The call rests on the fitted dose curve; in most records, active means well fitted curve in the direction sought with a large enough effect; inconclusive means small, poorly fitted or top-dose-only effect, or another doubt; inactive means no such curve, though single readings can be large; an effect the other way counts as inactive or inconclusive. Potency means the concentration at half of the fitted maximal effect.
SMILES,ELG1 genotox,ELG1 DNA repair,Rab9 prom act,SMN2 splice enh,NPC1 prom act,FLuc modulator
Cc1nc2ccc(C(=O)Nc3ccc4nc[nH]c4c3)cc2[nH]1,-2%,-6%,-4%,/,1%,?
O=C(Nc1ccccc1)c1cnc2n(c1=O)CCS2,15%,?,?,?,25%,?
CCOc1ccc(OCc2cccc(C(=O)N3CCCC3)c2)cc1,0.65µM*,?,0.45µM*,2.8µM*,0.35µM*,3µM*
Cc1cc2nc3c(c(=O)n2[nH]1)CCCC3,5%,?,1%,26%,0%,-1%
Cc1cc(N/N=C/c2c[nH]c3ccccc23)c2ccccc2n1,1%,17%,2%,-7%,8%,-7%
Cc1[nH]n(-c2ccc([N+](=O)[O-])cc2)c(=O)c1C=NCC1CCCO1 (stereo unspecified),?,?,?,29%,23%,?
COc1cc2c(cc1OC)-c1cc(Nc3ccc(N(C)C)cc3)nc(=O)n1CC2,?,?,-5%,/,-3%,12µM*
CCOC(=O)N1CCN(C(=O)CCSc2ccccc2)CC1,9.2µM*,?,2.8µM*,?,?,17µM*
CCN(CC)S(=O)(=O)c1cc(-c2nnc(-c3ccc(Br)cc3)o2)ccc1Br,0%,?,-5%,-62%,-4%,-7%
O=C(Nc1ccccc1)c1cc2c(=O)c3ccccc3oc2nc1C(F)(F)F,-3%,1%,-2%,-19%,-4%,3%
CCC(=O)N/C(=N/c1nc(C)cc(C)n1)Nc1ccc(C)cc1,-5%,?,-1%[1.84 µM],/,-4%,0%
O=C(Cc1ccccc1F)Nc1ccc(S(=O)(=O)Nc2ncccn2)cc1,3%,8%,-7%,/,-1%,0%
CC(C)(C)c1ccc(C(=O)NCC(=O)OCC(=O)Nc2ccc3c(c2)OCCO3)cc1,-1%,?,2%,4%,8%,3.4µM*
N#Cc1ccc(C(=O)Nc2ccn(-c3ccccc3)n2)cc1,-7%,23µM*,-11%,-53%,-1%,?
CCC(=O)c1ccc(OCC(=O)Nc2cccc(S(=O)(=O)N3CCCCCC3)c2)cc1,-3%,20%,-18%,/,-16%,-2%
Cc1cccc(NC(=O)CSc2nnc3[nH]c(=O)cc(-c4ccccc4)n23)c1C,/,/,/,/,/,3µM*
COc1ccccc1CNC(=O)CSc1ccsc1[N+](=O)[O-],8%,?,3.5µM*,80%,?,?
COc1ccccc1/C=N/NC(=O)c1ccc2c(c1)OCO2,8%,?,18%,/,12%,6.7µM*
O=C(O)c1ccc(N=Nc2c(O)[nH]c3ccccc23)cc1,?,?,?,/,0.1µM*,0.43µM*
CCOc1cc(/C=N/NC(=O)c2nn(C)cc2Br)ccc1OCc1ccccc1,0%,18µM*,-3%,-20%,-1%,?
O=C(NCc1cccs1)Nc1cccs1,0%,17%,12%,2%,11%,?
O=C(Nc1ccccc1)N1CCCC2(CCN(C(=O)c3cnccn3)CC2)C1,/,/,/,4%,/,/
Cc1nc2sccn2c(=O)c1S(=O)(=O)Nc1ccc(N2CCN(S(C)(=O)=O)CC2)cc1,-22%,9.2µM*,-1%,-33%,3%,0%
CC(=O)N1[C@H](Cc2ccccc2)C=C[C@]1(C)C(=O)NCc1cc(F)cc(C(F)(F)F)c1,/,/,/,-7%,/,/
